# The supplement of paper PMC10515830
# Counter-ions that a name gives are not always drawn.
# Columns and labels:
# Conditions in all cases: 10 µM; exposure time 6 h
# [1] = system: Danio rerio larvae (5 dpf); assay: difference in excitability vs DMSO (percentage points); higher = more excitable than DMSO
# Procedure, shortened: (§1)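 Wild-type zebrafish larvae at 5 dpf were kept in 96-well plates and exposed for 6 h to 100 µL egg water holding library compound at a final concentration of 10 µM. From 3 h into exposure, the plates were held at 28.5 ℃ and photographed every 6 s through a 3-h programme of moving lines and 100 ms, 400Hz tones. Each behaviour was scored by Z-LaP Tracker, a DeepLabCut model, and averaged over 48 larvae per compound. Every value gives the compound mean minus the vehicle control mean, in percentage points.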
# [2] = system: Danio rerio larvae (5 dpf); assay: difference in startle response vs DMSO (percentage points); higher = stronger startle than DMSO
# Procedure, shortened: as §1
# [3] = system: Danio rerio larvae (5 dpf); assay: difference in activity during first hour vs DMSO (percentage points); higher = more activity than DMSO
# Procedure, shortened: as §1
# [4] = system: Danio rerio larvae (5 dpf); assay: difference in habituation to acoustic stimuli vs DMSO (percentage points); higher = more habituation than DMSO
# Procedure, shortened: as §1
# [5] = system: Danio rerio larvae (5 dpf); assay: difference in combined optomotor response to red, green and blue moving lines vs DMSO (percentage points); higher = stronger optomotor response than DMSO
# Procedure, shortened: as §1
smiles,measurement,setting,value
CC(C)(C)c1nc(-c2cccc(NS(=O)(=O)c3c(F)cccc3F)c2F)c(-c2ccnc(N)n2)s1 [Dabrafenib],difference in excitability,[1],1.22
same,difference in startle response,[2],0.607
same,difference in activity during first hour,[3],3.67
same,difference in habituation to acoustic stimuli,[4],-5.97
same,difference,[5],-1.51
Cc1cccc(C)c1OCC(C)N (stereo not given) [Mexiletine (hydrochloride)],difference in excitability,[1],9.5
same,difference in startle response,[2],1.48
same,difference in activity during first hour,[3],-2.5
same,difference in habituation to acoustic stimuli,[4],-10.3
same,difference,[5],1.04
CC[C@H]1OC(=O)[C@H](C)[C@@H](O[C@H]2C[C@@](C)(OC)[C@@H](O)[C@H](C)O2)[C@H](C)[C@@H](O[C@@H]2O[C@H](C)C[C@H](N(C)C)[C@H]2O)[C@](C)(O)C[C@@H](C)C(=O)[C@H](C)[C@@H](O)[C@]1(C)O [Erythromycin],difference in excitability,[1],4.99
same,difference in startle response,[2],-6.73
same,difference in activity during first hour,[3],13.1
same,difference in habituation to acoustic stimuli,[4],-0.584
same,difference,[5],9.53
C[C@@H](O)[C@H]1C(=O)N2C(C(=O)O)=C(S[C@@H]3CN[C@H](C(=O)Nc4cccc(C(=O)O)c4)C3)[C@H](C)[C@H]12 [Ertapenem (sodium salt)],difference in excitability,[1],3.87
same,difference in startle response,[2],3.36
same,difference in activity during first hour,[3],14.7
same,difference in habituation to acoustic stimuli,[4],7.59
same,difference,[5],3.82
Nc1ccc(C(=O)NCC(=O)O)cc1 [4-Aminohippuric Acid],difference in excitability,[1],3.62
same,difference in startle response,[2],5.22
same,difference in activity during first hour,[3],3.44
same,difference in habituation to acoustic stimuli,[4],-0.693
same,difference,[5],7.16
CC(C)OC(=O)C(C)(C)Oc1ccc(C(=O)c2ccc(Cl)cc2)cc1 [Fenofibrate],difference in excitability,[1],13.8
same,difference in startle response,[2],-6.52
same,difference in activity during first hour,[3],45.6
same,difference in habituation to acoustic stimuli,[4],-9.59
same,difference,[5],-15.8
CC(=O)Oc1ccccc1C(=O)Nc1ncc([N+](=O)[O-])s1 [Nitazoxanide],difference in excitability,[1],12.9
same,difference in startle response,[2],-13.9
same,difference in activity during first hour,[3],-14.8
same,difference in habituation to acoustic stimuli,[4],-12.4
same,difference,[5],-17.8
NNC(=O)c1ccncc1 [Isoniazid],difference in excitability,[1],6.63
same,difference in startle response,[2],4.93
same,difference in activity during first hour,[3],12.7
same,difference in habituation to acoustic stimuli,[4],-2.52
same,difference,[5],6.66
COC(=O)/C=C/C(=O)OC [Dimethyl fumarate],difference in excitability,[1],19.8
same,difference in startle response,[2],-1.87
same,difference in activity during first hour,[3],20.1
same,difference in habituation to acoustic stimuli,[4],-2.23
same,difference,[5],12
OCc1cc(C(O)CNCCCCCCOCCCCc2ccccc2)ccc1O (stereo not given) [Salmeterol (xinafoate)],difference in excitability,[1],12.9
same,difference in startle response,[2],-5.05
same,difference in activity during first hour,[3],20.1
same,difference in habituation to acoustic stimuli,[4],-7.62
same,difference,[5],7.79
CCC(=O)NC[C@@H]1C[C@H]1c1cccc2c1CCO2 [Tasimelteon],difference in excitability,[1],25
same,difference in startle response,[2],6.9
same,difference in activity during first hour,[3],-17.9
same,difference in habituation to acoustic stimuli,[4],-3.17
same,difference,[5],11.5
CC(=O)O[C@]1(C(C)=O)CC[C@H]2[C@@H]3C[C@H](C)C4=CC(=O)CC[C@]4(C)[C@H]3CC[C@@]21C [Medroxyprogesterone 17-acetate],difference in excitability,[1],9.28
same,difference in startle response,[2],-1.88
same,difference in activity during first hour,[3],-1.67
same,difference in habituation to acoustic stimuli,[4],-11.4
same,difference,[5],-9.37
CO[C@H]1C[C@@H]2CC[C@@H](C)[C@@](O)(O2)C(=O)C(=O)N2CCCC[C@H]2C(=O)O[C@H]([C@H](C)C[C@@H]2CC[C@@H](OC(=O)C(C)(CO)CO)[C@H](OC)C2)CC(=O)[C@H](C)/C=C(\C)[C@@H](O)[C@@H](OC)C(=O)[C@H](C)C[C@H](C)/C=C/C=C/C=C/1C [Temsirolimus],difference in excitability,[1],7.02
same,difference in startle response,[2],-6.86
same,difference in activity during first hour,[3],-1.53
same,difference in habituation to acoustic stimuli,[4],4.35
same,difference,[5],0.433
Cc1cccc(Nc2ccccc2C(=O)O)c1C [Mefenamic Acid],difference in excitability,[1],6.54
same,difference in startle response,[2],-1.5
same,difference in activity during first hour,[3],-5.95
same,difference in habituation to acoustic stimuli,[4],-12.8
same,difference,[5],-15.5
CC(C)NCC(O)COc1ccc(CCOCC2CC2)cc1 (stereo not given) [Betaxolol (hydrochloride)],difference in excitability,[1],2.57
same,difference in startle response,[2],2.31
same,difference in activity during first hour,[3],11.4
same,difference in habituation to acoustic stimuli,[4],-2.52
same,difference,[5],6.22
CCCN(CCc1cccs1)[C@H]1CCc2c(O)cccc2C1 [Rotigotine],difference in excitability,[1],20.1
same,difference in startle response,[2],-3.78
same,difference in activity during first hour,[3],-23.8
same,difference in habituation to acoustic stimuli,[4],-14.4
same,difference,[5],-15.9
CCCc1nc2c(C)cc(-c3nc4ccccc4n3C)cc2n1Cc1ccc(-c2ccccc2C(=O)O)cc1 [Telmisartan],difference in excitability,[1],14.6
same,difference in startle response,[2],-11.8
same,difference in activity during first hour,[3],9.61
same,difference in habituation to acoustic stimuli,[4],-3.85
same,difference,[5],-8.32
CCc1cc2c(cc1N1CCC(N3CCOCC3)CC1)C(C)(C)c1[nH]c3cc(C#N)ccc3c1C2=O,difference in excitability,[1],-3.24
same,difference in startle response,[2],3.84
same,difference in activity during first hour,[3],9.56
same,difference in habituation to acoustic stimuli,[4],0.995
same,difference,[5],0.182
OCCOCCN1CCN(C2=Nc3ccccc3Sc3ccccc32)CC1 [Quetiapine (hemifumarate)],difference in excitability,[1],-1.54
same,difference in startle response,[2],-3.79
same,difference in activity during first hour,[3],16.8
same,difference in habituation to acoustic stimuli,[4],-4.99
same,difference,[5],10.6
NS(=O)(=O)c1cc2c(cc1Cl)N=CNS2(=O)=O [Chlorothiazide],difference in excitability,[1],-0.0236
same,difference in startle response,[2],-3.29
same,difference in activity during first hour,[3],3.22
same,difference in habituation to acoustic stimuli,[4],6.65
same,difference,[5],-5.74
COCCOC(=O)C1=C(C)NC(C)=C(C(=O)OC(C)C)C1c1cccc([N+](=O)[O-])c1 (stereo not given) [Nimodipine],difference in excitability,[1],7.48
same,difference in startle response,[2],-6.36
same,difference in activity during first hour,[3],11.8
same,difference in habituation to acoustic stimuli,[4],-10.8
same,difference,[5],-14.5
COc1ccc(CC(C)NCC(O)c2ccc(O)c(NC=O)c2)cc1 (stereo not given) [Formoterol (hemifumarate hydrate)],difference in excitability,[1],9.74
same,difference in startle response,[2],-13.1
same,difference in activity during first hour,[3],49.1
same,difference in habituation to acoustic stimuli,[4],-7.8
same,difference,[5],1.18
CC(O)(P(=O)(O)O)P(=O)(O)O [Etidronate (sodium salt)],difference in excitability,[1],5.12
same,difference in startle response,[2],2.23
same,difference in activity during first hour,[3],11.4
same,difference in habituation to acoustic stimuli,[4],-1.7
same,difference,[5],4.9
Cc1ccc(S(=O)(=O)NC(=O)NN2CCCCCC2)cc1 [Tolazamide],difference in excitability,[1],7.01
same,difference in startle response,[2],21.4
same,difference in activity during first hour,[3],4.59
same,difference in habituation to acoustic stimuli,[4],2.23
same,difference,[5],9.69
S=c1nc[nH]c2nc[nH]c12 [6-Mercaptopurine (hydrate)],difference in excitability,[1],6.66
same,difference in startle response,[2],2.46
same,difference in activity during first hour,[3],-5.06
same,difference in habituation to acoustic stimuli,[4],-0.245
same,difference,[5],1.98
NC(=O)Cc1cccc(C(=O)c2ccccc2)c1N [Nepafenac],difference in excitability,[1],9.24
same,difference in startle response,[2],1.72
same,difference in activity during first hour,[3],-6.03
same,difference in habituation to acoustic stimuli,[4],4.01
same,difference,[5],-4.77
OCCOc1ccc(/C(=C(/CCCl)c2ccccc2)c2ccccc2)cc1 [Ospemifene],difference in excitability,[1],6.62
same,difference in startle response,[2],-3.99
same,difference in activity during first hour,[3],-12.6
same,difference in habituation to acoustic stimuli,[4],-8.31
same,difference,[5],-16.5
Cc1ccc(/C(=C\CN2CCCC2)c2cccc(/C=C/C(=O)O)n2)cc1 [Acrivastine],difference in excitability,[1],1.28
same,difference in startle response,[2],-0.645
same,difference in activity during first hour,[3],0.462
same,difference in habituation to acoustic stimuli,[4],0.73
same,difference,[5],-3.37
CCOc1ccc2ccccc2c1C(=O)N[C@@H]1C(=O)N2[C@@H]1SC(C)(C)[C@@H]2C(=O)O [Nafcillin (sodium salt hydrate)],difference in excitability,[1],3.99
same,difference in startle response,[2],-0.0381
same,difference in activity during first hour,[3],19.4
same,difference in habituation to acoustic stimuli,[4],-2.07
same,difference,[5],5.58
Cc1ccc(Nc2nccc(N(C)c3ccc4c(C)n(C)nc4c3)n2)cc1S(N)(=O)=O [Pazopanib],difference in excitability,[1],3.47
same,difference in startle response,[2],-4.32
same,difference in activity during first hour,[3],-7.88
same,difference in habituation to acoustic stimuli,[4],0.185
same,difference,[5],1.79
O=C(c1ccccc1)c1ccc2n1CCC2C(=O)O (stereo not given) [Ketorolac (tromethamine salt)],difference in excitability,[1],-0.0297
same,difference in startle response,[2],5.09
same,difference in activity during first hour,[3],-3.37
same,difference in habituation to acoustic stimuli,[4],7.86
same,difference,[5],-1.11
CCOc1ccccc1OCCN[C@H](C)Cc1ccc(OC)c(S(N)(=O)=O)c1 [Tamsulosin (hydrochloride)],difference in excitability,[1],25.5
same,difference in startle response,[2],3.47
same,difference in activity during first hour,[3],-3.28
same,difference in habituation to acoustic stimuli,[4],1.9
same,difference,[5],1.52
CO[C@@]1(NC(=O)C2SC(=C(C(N)=O)C(=O)O)S2)C(=O)N2C(C(=O)O)=C(CSc3nnnn3C)CS[C@@H]21 (stereo not given in full) [Cefotetan (sodium salt)],difference in excitability,[1],-4.63
same,difference in startle response,[2],4.7
same,difference in activity during first hour,[3],10.3
same,difference in habituation to acoustic stimuli,[4],7.15
same,difference,[5],-1.08
N[C@@H]1CONC1=O [D-Cycloserine],difference in excitability,[1],6.37
same,difference in startle response,[2],-2.86
same,difference in activity during first hour,[3],4.38
same,difference in habituation to acoustic stimuli,[4],-2.22
same,difference,[5],10.3
COc1ccc(CC(C)(C)NC[C@H](O)c2cc(O)cc3c2OCC(=O)N3)cc1 [Olodaterol],difference in excitability,[1],10.9
same,difference in startle response,[2],-5.93
same,difference in activity during first hour,[3],11.8
same,difference in habituation to acoustic stimuli,[4],-9.87
same,difference,[5],3.03
